From PubChem BioAssay (Tox21) come the findings set out here.

Values without a mark were called inactive. Records with an inconclusive call do not appear. Activity calls are given as the source filed them. Unless noted, calls come from the whole dose curve; as a rule, active = well fitted curve in the direction sought with a large enough effect in the repeat runs; inconclusive = weak or mixed curves; inactive = no such curve, though single readings can be large; an effect the other way counts as inactive or inconclusive.

The target of assay [1] is Thyrotropin receptor (Homo sapiens) (UniProt P16473). Put plainly: qHTS assay to identify small molecule agonists of the thyroid stimulating hormone receptor (TSHR) signaling pathway (AID 1224843; calls by dose curve; note: nearly all actives have a fitted effect of over 45% in size). Put shortly: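 Steps: seed 800 TSHR-HEK293 cells per well; add test compound and hold 30 min at ambient temperature; dispense cAMP-d2 then anti-cAMP cryptate; incubate 1 h at ambient; measure fluorescence intensity.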

A short description of assay [2]: qHTS RealTime-Glo MT Cell Viability Assay in HepG2 cells - 24 hour (AID 1224867). Note: nearly all actives have a fitted effect of over 50% in size. Put shortly: (§1)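 HepG2 cells were seeded at 600 cells/well together with NanoLuc luciferase and a cell-permeant prosubstrate, preincubated 5 h at 37 C/5% CO2, then pin-dosed with compounds in DMSO. Nonlytic luminescence from viable cells was read at each time point.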
The nature of assay [3]: qHTS RealTime-Glo MT Cell Viability Assay in HEK293 cells - 32 hour (AID 1224868). Note: nearly all actives have a fitted effect of over 50% in size. Note: potency is the fitted concentration of half-maximal effect. Put shortly: (§2)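 HEK293 cells were seeded at 600 cells/well together with NanoLuc luciferase and cell-permeant prosubstrate, preincubated 5 h at 37 C/5% CO2, then given compound in DMSO by pintool. Luminescence from viable-cell prosubstrate reduction was read repeatedly over 40 h.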
Assay [4] is described as follows: A CellTox Green Cytotoxicity Assay to monitor cytotoxicity in HEK293 cells - 0 hour (AID 1224869). Note: nearly all actives have a fitted effect of over 50% in size. Put shortly: (§3)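 Each value comes from one timepoint of a single continuous run in which HEK293 cells with CellTox Green were exposed to compound for up to 40 h at 37 C, dye fluorescence rising with cell death.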
Assay [5] in a line: qHTS RealTime-Glo MT Cell Viability Assay in HepG2 cells - 40 hour (AID 1224870). Note: nearly all actives have a fitted effect of over 50% in size. Put shortly: (§4)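 HepG2 cells (600/well) mixed with RealTime-Glo MT reagent, settled 5 h at 37 C/5% CO2 before compound addition. Nonlytic NanoLuc luminescence from viable-cell prosubstrate reduction read repeatedly during 40 h treatment at 37 C.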
The nature of assay [6]: A CellTox Green Cytotoxicity Assay to monitor cytotoxicity in HEK293 cells - 40 hour (AID 1224871). Note: nearly all actives have a fitted effect of over 45% in size. Put shortly: as §3
Assay [7] in a line: qHTS RealTime-Glo MT Cell Viability Assay in HEK293 cells - 16 hour (AID 1224872). Note: nearly all actives have a fitted effect of over 50% in size. Note: potency is the fitted concentration of half-maximal effect. Put shortly: as §2
Assay [8] in a line: qHTS RealTime-Glo MT Cell Viability Assay in HepG2 cells - 8 hour (AID 1224873). Note: nearly all actives have a fitted effect of over 55% in size. Put shortly:
as §4

Assay [9] can be described thus: qHTS RealTime-Glo MT Cell Viability Assay in HEK293 cells - 40 hour (AID 1224874). Note: nearly all actives have a fitted effect of over 50% in size. Note: potency is the fitted concentration of half-maximal effect. Conditions: RealTime-Glo luminescence; max response: hits give low values. Put shortly:
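qHTS format; HEK293 cells with NanoLuc/prosubstrate reagent, 37 C/5% CO2 for 5 h pre-dosing; compounds 23 nL in DMSO; luminescence at each time point reflects viable cells.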

Assay [10] can be described thus: A CellTox Green Cytotoxicity Assay to monitor cytotoxicity in HEK293 cells - 24 hour (AID 1224875). Note: nearly all actives have a fitted effect of over 45% in size. Put shortly:
as §3

Assay [11] is described as follows: qHTS RealTime-Glo MT Cell Viability Assay in HepG2 cells - 32 hour (AID 1224877). Note: nearly all actives have a fitted effect of over 55% in size. Put shortly:
as §1

Assay [12] is described as follows: A CellTox Green Cytotoxicity Assay to monitor cytotoxicity in HepG2 cells - 24 hour (AID 1224878). Note: nearly all actives have a fitted effect of over 45% in size. Put shortly: (§5)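 Continuous culture of HepG2 cells with a membrane-impermeant DNA dye; rising fluorescence marks dead cells. Compound exposure lasted up to 40 h at 37 C, with reads every 8 h from 0 h.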
Assay [13] can be described thus: A CellTox Green Cytotoxicity Assay to monitor cytotoxicity in HepG2 cells - 40 hour (AID 1224879). Note: nearly all actives have a fitted effect of over 40% in size. Put shortly:
as §5

Assay [14] can be described thus: qHTS assay to identify small molecule agonists of H2AX (AID 1224845; active = well fitted activation curve with a large enough effect in the signal ratio in the repeat runs, not every such curve was filed as active; the % refers to the signal ratio). Put shortly:
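Wild-type CHO-K1 cells, plated overnight, exposed 3hr at 37C to 15 concentrations (0.76% DMSO final). Lysed, then HTRF anti-pH2AX (S139) cryptate and anti-H2AX-d2 antibodies, 24 hr room temperature; 665/620 nm emission read.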

A short description of assay [15]: qHTS assay to identify small molecule antagonists of the estrogen related receptor (ERR) signaling pathway from Tox21 library (AID 1224848). Note: nearly all actives have a fitted effect of over 50% in size. Note: potency is the fitted concentration of half-maximal effect. Put shortly: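 Luminescent reporter read-out (ONE-Glo) from NTP's ERR cell line after 18 h treatment at 37 C with DMSO-dissolved Tox21 compounds; cells pre-plated 6 h beforehand at 2,000 per well.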
A short description of assay [16]: qHTS assay to identify small molecule agonists of the estrogen related receptor (ERR) signaling pathway from Tox21 library (AID 1224849; calls by dose curve; note: nearly all actives have a fitted effect of over 15% in size). Conditions: ERR reporter cell line, ONE-Glo luciferase, 18 h; at 92.4 µM (top of the series) unless noted. Put shortly:
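We plated ERR reporter cells, waited 6 h, added compounds in DMSO by pin tool and incubated them 18 h at 37 C. ONE-Glo was then added and luminescence read after 30 min.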

Assay [17] in a line: qHTS assay to identify small molecule agonists of the hypoxia (HIF-1) signaling pathway - cell viability counter screen (AID 1224844; calls by dose curve; note: nearly all actives have a fitted effect of over 50% in size). Put shortly:
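Luminescent ATP content (CellTiter-Glo, 30 min, room temperature) served as the viability measure in HRE-bla ME-180 cells exposed to compounds for 17 hrs in low-serum medium (0.5% dialyzed FBS).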

Assay [18] can be described thus: qHTS assay to identify small molecule agonists of the hypoxia (HIF-1) signaling pathway (AID 1224846; active = well fitted activation curve with a large enough effect in the signal ratio in the repeat runs, not every such curve was filed as active; the % refers to the signal ratio). Put shortly: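 Measured by blue/green FRET after loading CCF4-AM: beta-lactamase expressed from a hypoxia response element in ME-180 cells. Test agents were delivered in DMSO and left 17 hrs; cells had been plated 5 hrs earlier in low-serum (0.5% dialyzed FBS) medium.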

Assay [19] is described as follows: qHTS assay to identify small molecule agonists of H2AX - cell viability counter screen (AID 1224847; calls by dose curve; note: top concentration of the series differs between compounds; nearly all actives have a fitted effect of over 30% in size). Put shortly:
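Cytotoxicity counter screen in wild-type CHO-K1 cells: a 3 hr compound treatment at 37C across 15 concentrations, followed by CellTiter-Glo luminescence to gauge viable cells.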

Assay [20] in a line: A CellTox Green Cytotoxicity Assay to monitor cytotoxicity in HepG2 cells - 16 hour (AID 1224876). Note: nearly all actives have a fitted effect of over 45% in size. Put shortly: as §5
% is set by controls: 0 for no effect and ±100 for the full control effect.

Sequence of Thyrotropin receptor (Homo sapiens) (P16473 whole entry, looked up): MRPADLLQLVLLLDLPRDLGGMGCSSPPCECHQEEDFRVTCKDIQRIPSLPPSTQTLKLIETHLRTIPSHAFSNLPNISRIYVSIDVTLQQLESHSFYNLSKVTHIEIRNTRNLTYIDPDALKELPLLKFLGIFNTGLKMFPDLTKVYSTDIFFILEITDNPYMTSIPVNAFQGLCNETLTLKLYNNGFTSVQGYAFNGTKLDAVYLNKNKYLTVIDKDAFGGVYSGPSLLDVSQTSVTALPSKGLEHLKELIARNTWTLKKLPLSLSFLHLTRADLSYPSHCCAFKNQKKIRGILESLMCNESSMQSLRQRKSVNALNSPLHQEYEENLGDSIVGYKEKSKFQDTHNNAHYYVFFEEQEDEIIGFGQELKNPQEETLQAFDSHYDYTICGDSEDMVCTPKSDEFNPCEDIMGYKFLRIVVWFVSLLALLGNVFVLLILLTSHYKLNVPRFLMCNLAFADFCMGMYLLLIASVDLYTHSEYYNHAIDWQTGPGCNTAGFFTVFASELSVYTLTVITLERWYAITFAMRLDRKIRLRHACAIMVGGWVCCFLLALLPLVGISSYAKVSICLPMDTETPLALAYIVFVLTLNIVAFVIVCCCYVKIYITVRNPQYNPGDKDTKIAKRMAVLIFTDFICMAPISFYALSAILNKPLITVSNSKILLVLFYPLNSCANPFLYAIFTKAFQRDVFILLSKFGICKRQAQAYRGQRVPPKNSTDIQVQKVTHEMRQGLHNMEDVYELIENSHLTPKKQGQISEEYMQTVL

As for `CC(C)c1ccc(C(=O)N=C(N)N)cc1S(C)(=O)=O`, the Potency entry in [1], in [2], in [3], in assay [4], in assay [5] and in [6] was “inactive” each time. Also, the Potency entry in assay [7], in assay [8], in assay [10], in assay [11], in assay [12] and in assay [13] was “inactive” in each case. For the same compound, the max response in assay [9] was 18.4%.
Regarding `CCCCCCCC(=O)Oc1c(Br)cc(C#N)cc1Br`, the Potency result in assay [1], in assay [14], in assay [4], in assay [5], in assay [8] and in [10] was “inactive” throughout. The Potency result in assay [11], in [12] and in assay [13] was “inactive” each time. In addition, the Potency is 48.4 µM (active) in [15], 38.8 µM (active) in assay [3], 38.8 µM (active) in assay [7] and 38.8 µM (active) in [9]. Moreover, in assay [16], the activity change, positive = activation was -61.8%.
As to `CC1CCc2nccnc21` (stereo not drawn), the Potency entry in assay [17], in assay [14], in assay [19], in [15], in assay [2] and in assay [3] was “inactive” throughout. Also, the Potency entry in [4], in [6], in assay [7], in [8], in assay [10] and in assay [11] was “inactive” each time. Besides, the result in [18] was inactive. Further, the max response in assay [9] is -2.75%.
`CC/C=C\C/C=C\C/C=C\CCCCCCCC(=O)OCC`: the Potency entry in [1], in [19], in assay [2], in assay [3], in assay [4] and in [5] was “inactive” throughout. The Potency result in [7], in [8], in [10], in assay [20], in assay [11] and in assay [12] was “inactive” throughout. Besides, in [13], the Potency entry was “inactive”. Moreover, the compound was called inactive in [18]. In addition, the max response in assay [9] was -15.2%.
For the compound `CCCc1nc2c(C)cc(-c3nc4ccccc4n3C)cc2n1Cc1ccc(-c2ccccc2C(=O)O)cc1`, the Potency result in [1], in [14], in [19], in assay [4], in assay [5] and in assay [6] was “inactive” each time. Moreover, the Potency entry in assay [10], in [20], in assay [11], in assay [12] and in [13] was “inactive” throughout.
For `O=[N+]([O-])c1ccc2ncccc2c1`, the Potency result in assay [1], in assay [19], in assay [2], in assay [4], in assay [5] and in assay [6] was “inactive” throughout. The Potency result in assay [7], in assay [8], in assay [10], in assay [20], in [11] and in [12] was “inactive” each time. Further, the Potency entry in assay [13] was “inactive”. The result in [18] was inactive. For the same compound, the activity change, positive = activation in [16] was -20.1%. The max response in assay [9] is 2.13%.
On to `CC1CCCC(=O)C1=O` (stereo not drawn), for which the Potency result in assay [17], in assay [14], in [19], in [2], in assay [3] and in [4] was “inactive” in each case. Besides, the Potency entry in assay [5], in assay [7], in assay [8], in [10], in assay [20] and in assay [11] was “inactive” throughout. For the same compound, the outcome in [18] was inactive. Further, the max response in assay [9] was 4.99%.
For the compound `CC(CCc1ccc(O)cc1)NCCc1ccc(O)c(O)c1` (stereo not drawn), the Potency entry in assay [1], in assay [19], in [15], in [3], in assay [4] and in assay [5] was “inactive” throughout. Moreover, the Potency entry in assay [7], in assay [8], in assay [10], in assay [11], in assay [12] and in [13] was “inactive” in each case. Also, the max response in assay [9] is -18.1%.
In the case of `CC(C)N=C=NC(C)C`, the Potency entry in [17], in assay [14], in [19], in [15], in assay [2] and in assay [4] was “inactive” in each case. Also, the Potency result in [5], in assay [6], in [7], in assay [8], in assay [10] and in assay [20] was “inactive” each time. In addition, the Potency result in assay [11], in [12] and in assay [13] was “inactive” in each case. Further, the result in assay [18] was inactive. Moreover, the activity change, positive = activation in assay [16] was 2.53%. The max response in assay [9] was 3.08%.
